Results on eight molecules are retold here after PubChem BioAssay (NCATS).

Experiment [1] concerns the target Lysosomal acid glucosylceramidase (Homo sapiens) (UniProt P04062). In words: Glucocerebrosidase-p2 (AID 348; in the data active = potency below about 10 µM; note: potency is the fitted concentration of half-maximal effect). As to conditions: purified GBA, blue fluorogenic substrate, 40 min. An outline of the steps:
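Normal human glucocerebrosidase (0.2 nM) with blue fluorogenic substrate (80 uM final) in citrate/phosphate pH 5.9 with 10mM sodium taurocholate, 0.01% tween-20; 40 min RT, NaOH/glycine stop; fluorescence Ex 365/Em 440; AC50 from a titration from 0.6 nM upwards.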

Experiment [2] is described as follows: AP1 Signaling Pathway (AID 357). Note: % is set by controls: 0 for no effect and ±100 for the full control effect. As to conditions: ME-180 AP-1-bla reporter, EGF-induced, beta-lactamase ratio, 5 h; at 7.69 µM (top of the series) unless noted. An outline of the steps: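 ME-180 cells with beta-lactamase reporter under AP-1 response element, stimulated with EC50 EGF; compounds tested in titration series, 5 h at 37 °C. CCF4 substrate added 2.5 h at room temperature; 460/530 nm emission ratio gave %activity and AC50.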

Experiment [3] in a line: NFAT Signaling Pathway (AID 444).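 Note: carbachol stimulus at about its EC50 of 1 µM final; % is set by controls: 0 for no effect and ±100 for the full control effect.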 As to conditions: Jurkat NFAT-bla M1, carbachol, beta-lactamase ratio, 5 h; at 7.69 µM (top of the series) unless noted. An outline of the steps: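 Jurkat cells with NFAT-driven β-lactamase reporter and co-expressed M1 receptor, stimulated with carbachol (final 1 uM, ~EC50), compound titration, 5 h at 37 °C. CCF4 loaded 1 h at RT; 460/530 nm ratio gave %activity and AC50.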

The nature of experiment [4]: Stat Signaling Pathway (AID 446).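 Note: ME-180 cervical cancer cells given 40 pM IL-6 alongside compound; SIE-controlled beta-lactamase reporter measured as 460/530 nm FRET emission ratio; % is set by controls: 0 for no effect and ±100 for the full control effect.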 As to conditions: ME-180 (cervical carcinoma) SIE beta-lactamase reporter, IL-6 stimulated, 5 h; at 7.69 µM (top of the series) unless noted. An outline of the steps:
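Compound effects on IL-6-induced STAT reporter activity were measured in ME-180 cells. After overnight culture, cells were co-treated with 40 pM IL-6 for 5 hrs before beta-lactamase substrate loading at room temperature.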

The target of experiment [5] is Glucocorticoid receptor (Homo sapiens) (UniProt P04150). Description: GR-GFP Redistribution (AID 450;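 active = compounds whose dose series gives a full or clear partial fitted curve of increased nuclear translocation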; note: potency is the fitted concentration of half-maximal effect). As to conditions: U2OS GR-GFP nuclear translocation, laser cytometry, 2 h.
Chain of Glucocorticoid receptor (Homo sapiens) (P04150 whole entry, looked up): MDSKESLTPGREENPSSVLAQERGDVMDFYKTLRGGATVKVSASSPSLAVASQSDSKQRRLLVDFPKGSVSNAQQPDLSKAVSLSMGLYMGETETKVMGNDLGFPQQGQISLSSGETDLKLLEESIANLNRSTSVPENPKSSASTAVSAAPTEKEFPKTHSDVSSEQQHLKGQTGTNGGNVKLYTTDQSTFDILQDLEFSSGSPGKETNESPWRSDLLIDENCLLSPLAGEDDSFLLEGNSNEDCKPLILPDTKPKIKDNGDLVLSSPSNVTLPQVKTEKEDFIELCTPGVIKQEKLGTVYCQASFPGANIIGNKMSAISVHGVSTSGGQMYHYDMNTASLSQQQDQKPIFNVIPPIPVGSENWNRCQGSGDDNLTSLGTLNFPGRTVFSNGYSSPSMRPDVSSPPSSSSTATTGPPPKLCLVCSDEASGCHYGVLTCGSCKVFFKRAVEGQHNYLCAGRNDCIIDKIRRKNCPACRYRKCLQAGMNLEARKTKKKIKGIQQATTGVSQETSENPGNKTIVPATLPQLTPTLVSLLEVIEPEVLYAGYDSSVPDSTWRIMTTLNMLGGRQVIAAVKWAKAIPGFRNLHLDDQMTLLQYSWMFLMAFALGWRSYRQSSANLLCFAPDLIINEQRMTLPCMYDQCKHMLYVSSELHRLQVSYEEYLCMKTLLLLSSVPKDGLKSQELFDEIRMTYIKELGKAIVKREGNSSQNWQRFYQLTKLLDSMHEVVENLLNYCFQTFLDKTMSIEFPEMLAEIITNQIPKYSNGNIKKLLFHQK
Experiment [6] has the same target. In words: GR-EFC Redistribution (AID 451; calls by dose curve; note: potency is the fitted concentration of half-maximal effect). As to conditions: CHO-K1 GR-EFC translocation, beta-gal luminescence, 2 h. An outline of the steps:
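CHO-K1 cells expressing nuclear EA and GR-ED fragments of b-gal; compounds titrated up to 46 uM final, 2 h at 37 C. GR nuclear translocation read as complemented b-gal luminescence after 1 h RT detection.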

Experiment [7] has as its target 3',5'-cyclic-AMP phosphodiesterase 4B (Homo sapiens) (UniProt Q07343). In words: qHTS Assay for Inhibitors of PDE-IV (AID 607; active = well fitted activation curve with a large enough effect in the main read-out, with a control signal flat, not every such curve was filed as active; note: % of control where 0% means no effect). As to conditions: HEK293 ACTOne CNG channel cells, membrane potential fluorescence; series mostly up to 22.9 µM. An outline of the steps: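 ACTOne HEK293 cells carry a modified cAMP-gated CNG channel and express endogenous PDE4; plated 1000 cells/well, compounds up to 22.9 uM final. Membrane-potential dye fluorescence (ex 535/em 590) was read; parental cells received 10 uM forskolin + 100 uM RO 20-1724.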
(In general: Quantitative high-throughput screening tests each substance at several concentrations.)

For experiment [8], the target named is Mitogen-activated protein kinase 10 (Mus musculus) (UniProt Q61831). In words: JNK3 AlphaScreen Assay (AID 530).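 Note: kinase came from lysate of stimulated human HepG2 cells; signal reports phosphorylation of biotinylated GST-cJun 1-79 at Ser73 with 10 µM ATP; % is set by controls: 0 for no effect and ±100 for the full control effect.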 As to conditions: JNK3 lysate, c-Jun phosphorylation; series mostly up to 57.1 µM. An outline of the steps: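 HepG2 lysate (IL-1b/TNFa pre-activated) + biotin-GST-cJun 1-79 + anti-pSer73 cJun; cpd titration, 15 min RT; ATP 10 uM start; Tris pH 7.6, MgCl2, DTT, vanadate; beads in EDTA buffer; AlphaScreen.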

The target in experiment [9] is Cytochrome P450 1A2 (Homo sapiens) (UniProt P05177). Description: p450-cyp1a2 (AID 410; calls by dose curve; note: potency is the fitted concentration of half-maximal effect). As to conditions: recombinant CYP1A2, luciferin-ME demethylation, luminescence; series mostly up to 11.4 µM. An outline of the steps: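 Read-out is luminescence from luciferin produced by CYP1A2 demethylation of Luciferin-ME (100uM, at Km). Detection reagent stopped the 60 min NADPH-dependent reaction; signals were normalized to 57 uM furafylline.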
Chain of Cytochrome P450 1A2 (Homo sapiens) (P05177 whole entry, looked up): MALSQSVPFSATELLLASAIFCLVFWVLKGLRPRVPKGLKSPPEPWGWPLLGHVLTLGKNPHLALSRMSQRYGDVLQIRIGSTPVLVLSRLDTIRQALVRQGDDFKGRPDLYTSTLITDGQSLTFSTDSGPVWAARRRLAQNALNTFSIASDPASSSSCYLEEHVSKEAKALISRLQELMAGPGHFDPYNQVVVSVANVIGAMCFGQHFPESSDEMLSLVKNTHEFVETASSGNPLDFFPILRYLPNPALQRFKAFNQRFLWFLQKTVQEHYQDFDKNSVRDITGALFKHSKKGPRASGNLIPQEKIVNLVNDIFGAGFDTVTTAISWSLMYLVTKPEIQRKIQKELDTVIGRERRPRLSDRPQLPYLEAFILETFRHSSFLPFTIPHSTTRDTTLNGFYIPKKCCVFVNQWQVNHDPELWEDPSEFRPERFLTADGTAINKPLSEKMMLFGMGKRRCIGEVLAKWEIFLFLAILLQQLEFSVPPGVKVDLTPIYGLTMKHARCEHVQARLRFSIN

Experiment [10] concerns the target Cytochrome P450 3A4 (Homo sapiens) (UniProt P08684). Description: qHTS Assay for Activators of Cytochrome P450 3A4 (AID 885; active = well fitted curve in the direction sought with a large enough effect; an effect the other way counts as inactive or inconclusive; note: nearly all actives have a fitted effect of over 65% in size). As to conditions: recombinant CYP3A4, Luciferin-PPXE luminescence, 60 min; series mostly up to 57.1 µM. An outline of the steps: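 CYP3A4 activity: Luciferin-PPXE O-dealkylation, 25uM substrate, 200mM KPO4, RT throughout. Read-out is luciferase luminescence; higher values reflect activation.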

Experiment [11] addresses Cytochrome P450 2D6 (Homo sapiens) (UniProt P10635). In words: qHTS Assay for Inhibitors and Substrates of Cytochrome P450 2D6 (AID 891; active = well fitted curve in the direction sought with a large enough effect; an effect the other way counts as inactive or inconclusive; note: potency is the fitted concentration of half-maximal effect; nearly all actives have a fitted effect of over 60% in size). As to conditions: recombinant CYP2D6, luciferin-ME EGE luminescence; series mostly up to 11.4 µM. An outline of the steps:
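Luminescent read-out of luciferin formed by 5 nM human CYP2D6 demethylating 30 uM Luciferin-ME EGE (Km level) over 60 min at room temperature after NADPH regeneration addition. Data normalized to full inhibition by 1.43 uM quinidine.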

In experiment [12] the target is Cytochrome P450 2C19 (Homo sapiens) (UniProt P33261). In words: qHTS Assay for Inhibitors and Substrates of Cytochrome P450 2C19 (AID 899; active = well fitted curve in the direction sought with a large enough effect; an effect the other way counts as inactive or inconclusive; note: potency is the fitted concentration of half-maximal effect; nearly all actives have a fitted effect of over 60% in size). As to conditions: recombinant CYP2C19, luciferin-H EGE luminescence; series mostly up to 11.4 µM. An outline of the steps:
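Luminescent read-out of luciferin formed from Luciferin-H EGE (10uM, equal to KM). Enzyme 5nM in 50mM KPO4; compound added, 10 min at 37C, then NADPH regenerating system for 60 min at 37C. Full inhibition defined by 57uM ketoconazole.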

Unmarked numbers belong to inactive results. Inconclusive results are not listed. Calls of active or inactive are those of the source. Unless noted, calls come from the whole dose curve; as a rule, active = well fitted curve in either direction with a large enough effect (not every such curve was filed as active); inconclusive = small, poorly fitted or top-dose-only effect, or another doubt; inactive = flat fitted curve, though single readings scatter.

Chain of Lysosomal acid glucosylceramidase (Homo sapiens) (P04062 whole entry, looked up): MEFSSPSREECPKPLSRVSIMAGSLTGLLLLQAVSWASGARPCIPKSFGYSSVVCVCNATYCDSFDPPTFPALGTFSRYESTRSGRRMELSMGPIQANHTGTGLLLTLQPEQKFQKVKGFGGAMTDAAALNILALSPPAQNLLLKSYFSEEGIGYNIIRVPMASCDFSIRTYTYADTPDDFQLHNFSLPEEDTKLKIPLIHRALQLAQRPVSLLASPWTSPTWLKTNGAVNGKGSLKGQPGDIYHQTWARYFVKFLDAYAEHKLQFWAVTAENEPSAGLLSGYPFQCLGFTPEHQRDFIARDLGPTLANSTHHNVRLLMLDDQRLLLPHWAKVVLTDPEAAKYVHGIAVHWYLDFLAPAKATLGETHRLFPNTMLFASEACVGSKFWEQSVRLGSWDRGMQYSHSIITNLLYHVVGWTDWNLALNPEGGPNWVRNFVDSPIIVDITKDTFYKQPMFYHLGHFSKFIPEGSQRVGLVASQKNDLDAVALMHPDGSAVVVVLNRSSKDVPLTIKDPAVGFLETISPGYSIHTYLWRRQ
Chain of 3',5'-cyclic-AMP phosphodiesterase 4B (Homo sapiens) (Q07343 whole entry, looked up): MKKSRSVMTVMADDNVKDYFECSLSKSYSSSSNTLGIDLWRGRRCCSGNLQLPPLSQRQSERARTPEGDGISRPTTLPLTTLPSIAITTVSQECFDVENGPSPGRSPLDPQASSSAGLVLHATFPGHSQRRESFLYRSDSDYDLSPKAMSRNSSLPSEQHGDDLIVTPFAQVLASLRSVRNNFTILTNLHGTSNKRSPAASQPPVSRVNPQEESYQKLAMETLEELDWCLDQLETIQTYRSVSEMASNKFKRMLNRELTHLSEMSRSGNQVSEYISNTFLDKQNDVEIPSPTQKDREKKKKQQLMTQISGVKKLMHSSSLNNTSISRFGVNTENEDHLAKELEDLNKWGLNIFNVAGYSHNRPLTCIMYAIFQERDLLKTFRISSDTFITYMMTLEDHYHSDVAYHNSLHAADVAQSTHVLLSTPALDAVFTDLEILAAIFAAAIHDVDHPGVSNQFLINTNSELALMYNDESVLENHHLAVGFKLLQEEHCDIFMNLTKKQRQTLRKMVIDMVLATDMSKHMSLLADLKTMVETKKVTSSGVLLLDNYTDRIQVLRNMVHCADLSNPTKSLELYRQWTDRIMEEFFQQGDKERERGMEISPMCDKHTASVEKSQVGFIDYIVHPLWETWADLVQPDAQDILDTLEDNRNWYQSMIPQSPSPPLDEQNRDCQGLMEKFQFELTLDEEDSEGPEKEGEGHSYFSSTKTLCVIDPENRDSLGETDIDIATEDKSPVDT
Chain of Cytochrome P450 2C19 (Homo sapiens) (P33261 whole entry, looked up): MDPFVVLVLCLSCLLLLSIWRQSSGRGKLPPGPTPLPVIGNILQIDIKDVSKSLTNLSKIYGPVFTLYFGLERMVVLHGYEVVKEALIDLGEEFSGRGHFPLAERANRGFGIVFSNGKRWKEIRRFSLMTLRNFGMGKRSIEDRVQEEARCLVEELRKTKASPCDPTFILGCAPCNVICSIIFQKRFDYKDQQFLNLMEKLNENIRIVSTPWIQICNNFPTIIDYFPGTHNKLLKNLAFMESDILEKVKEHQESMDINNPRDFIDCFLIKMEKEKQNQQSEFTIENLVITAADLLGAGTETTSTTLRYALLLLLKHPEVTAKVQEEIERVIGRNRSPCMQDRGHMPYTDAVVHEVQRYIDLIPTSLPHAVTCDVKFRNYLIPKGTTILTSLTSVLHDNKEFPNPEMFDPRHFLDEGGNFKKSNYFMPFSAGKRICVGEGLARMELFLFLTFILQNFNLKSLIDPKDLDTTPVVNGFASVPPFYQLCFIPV
Chain of Cytochrome P450 2D6 (Homo sapiens) (P10635 whole entry, looked up): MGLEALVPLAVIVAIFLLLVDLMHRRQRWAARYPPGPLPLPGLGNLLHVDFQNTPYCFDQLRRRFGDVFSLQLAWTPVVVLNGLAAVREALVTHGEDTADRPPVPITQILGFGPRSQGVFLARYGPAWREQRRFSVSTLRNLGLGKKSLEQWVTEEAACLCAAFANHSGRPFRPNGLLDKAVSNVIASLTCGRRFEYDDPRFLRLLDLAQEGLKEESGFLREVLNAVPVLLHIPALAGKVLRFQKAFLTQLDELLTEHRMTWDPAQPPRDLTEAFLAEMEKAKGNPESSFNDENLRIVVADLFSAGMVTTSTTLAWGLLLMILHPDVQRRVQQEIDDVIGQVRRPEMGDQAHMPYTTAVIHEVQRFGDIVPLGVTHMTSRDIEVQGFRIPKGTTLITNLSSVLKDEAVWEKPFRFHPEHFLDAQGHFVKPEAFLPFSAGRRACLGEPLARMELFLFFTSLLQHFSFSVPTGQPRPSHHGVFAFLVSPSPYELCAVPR
Chain of Cytochrome P450 3A4 (Homo sapiens) (P08684 whole entry, looked up): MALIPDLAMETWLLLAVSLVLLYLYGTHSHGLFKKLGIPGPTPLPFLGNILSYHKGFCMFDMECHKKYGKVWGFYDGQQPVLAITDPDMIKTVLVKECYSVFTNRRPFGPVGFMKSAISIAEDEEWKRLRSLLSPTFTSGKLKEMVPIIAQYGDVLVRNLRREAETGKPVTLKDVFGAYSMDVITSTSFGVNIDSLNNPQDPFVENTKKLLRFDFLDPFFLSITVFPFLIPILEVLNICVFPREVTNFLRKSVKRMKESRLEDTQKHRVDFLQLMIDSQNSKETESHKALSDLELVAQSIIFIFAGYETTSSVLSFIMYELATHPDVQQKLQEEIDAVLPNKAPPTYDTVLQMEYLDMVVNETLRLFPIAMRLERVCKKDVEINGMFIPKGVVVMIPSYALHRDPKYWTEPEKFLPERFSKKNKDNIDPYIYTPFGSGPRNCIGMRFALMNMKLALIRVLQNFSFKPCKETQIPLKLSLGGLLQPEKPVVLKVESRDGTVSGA

For the molecule `NNc1nncn1N`, the Potency in experiment [1] is above 11.4 µM; in [5], above 46 µM; in experiment [6], above 9.22 µM. The activity change, negative = inhibition in experiment [2] is 17.5%; in experiment [3] it was 5.16%. Further, the activity, negative = inhibition in [4] is 18.4%. The call in experiment [7] was inactive.

As to `CCNCCC1(CC)C(=O)NC(=O)NC1=O`, the Potency in experiment [1] is above 11.4 µM; in experiment [5], above 46 µM. For the same molecule, the values for the activity change, negative = inhibition in experiment [2], in experiment [3] and in experiment [8] were 0.916%, 11.4% and 3.87% [at 11.4 µM], respectively. Moreover, the activity, negative = inhibition in experiment [4] was 2.13%. For the same molecule, the molecule was called inactive in [7].

As to `C(=NCCN1CCOCC1)=NC1CCCCC1`, the Potency was above 11.4 µM in experiment [1] and above 46 µM in experiment [5]. Also, the activity change, negative = inhibition in experiment [2] is -1.14%; in experiment [3] it was 12.1%; in experiment [8] it was 3.92% [at 11.4 µM]. In addition, in experiment [4], the activity, negative = inhibition is 19.2%. In [7], the call was inactive.

Take `N[C@@H](Cc1c[nH]c2cc([N+](=O)[O-])ccc12)C(=O)O`: the Potency was above 11.4 µM in experiment [1], above 46 µM in experiment [5] and above 9.22 µM in experiment [6]. In addition, the activity change, negative = inhibition in experiment [2] is -8.44%; in experiment [3] it was 5.87%; in experiment [8], 4.66% [at 11.4 µM]. The activity, negative = inhibition in experiment [4] was 10.4%. The molecule was classed as inactive in experiment [7].

As to `NCCSC(c1ccccc1)c1ccccc1`, the Potency was above 11.4 µM in experiment [1]; 1.58 µM (active) in experiment [9]; above 46 µM in [5]; above 9.22 µM in experiment [6]; 0.794 µM (active) in experiment [11]; 1.26 µM (active) in [12]. In addition, the results for the activity change, negative = inhibition in experiment [2] and in experiment [8] were 6.46% and 1.83% [at 11.4 µM], respectively. Also, the molecule was called inactive in [7]. In addition, the activity change, positive = activation in experiment [10] is -39.5% [at 11.4 µM].

As to `CCOC(=O)c1ccc2[nH]c(-c3ccc(S(=O)(=O)F)cc3)cc(=O)c2c1`, the Potency was above 11.4 µM in experiment [1], above 46 µM in [5] and above 9.22 µM in experiment [6]. Moreover, the activity change, negative = inhibition in experiment [2] was -7.65%; in [3], 25.8%; in experiment [8] it was 3.3% [at 11.4 µM]. For the same molecule, the activity, negative = inhibition in experiment [4] was -0.749%. Besides, the call in experiment [7] was inactive.

For `Nc1c(C(=O)Nc2ccc([As](=O)(O)O)cc2)cnc2nnnn12`, the results for the Potency in experiment [1], in [5] and in experiment [6] were above 11.4 µM, above 46 µM and above 9.22 µM, respectively. For the same molecule, the activity change, negative = inhibition was 2.63% in [2], 25.5% in [3] and 0.733% [at 11.4 µM] in [8]. In addition, the activity, negative = inhibition in [4] is -0.343%. Also, in [7], the molecule was classed as inactive.

Take `N#CS.N=C=S.N=C=S.[Cu].[NH2-].[NH2-].[NH2-].[NH2-].c1ccc2ncccc2c1`: the Potency in experiment [1] was above 11.4 µM; in experiment [5] it was above 46 µM; in experiment [6] it was above 9.22 µM. The figures for the activity change, negative = inhibition in experiment [2], in experiment [3] and in [8] were -1.15%, 0.5% and 0.42% [at 11.4 µM], respectively. Also, the activity, negative = inhibition in [4] was -4.61%. The molecule was classed as inactive in [7].
